LEDGF integ inh – blockers of LEDGF/p75-dependent integrase strand transfer – biochemical, TR-FRET, high throughput, primary screen | HIV-1 integrase (with human LEDGF/p75) | TR-FRET IN-LEDGF/p75 DNA integration, Eu/Cy5 | inhibition, % at 3.7 µM | 370,000 compounds, 0.64% hits;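 active = inhibition above the screen-wide mean plus 3 SD, cut at about 13% in these data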;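 note: signal is the Cy5 over europium emission ratio at 671 and 618 nm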
Neddylation inh – inhibitors of cullin neddylation, primary screen, biochemical, TR-FRET, uHTS, NAE and Ubc12 | AID 651699, 2012 | 360,000 compounds, 0.58% hits | calls only at 25 µM | NEDD8-conjugating enzyme Ubc12 (Homo sapiens) + NEDD8-activating enzyme E1 regulatory …; in the data active = inhibition above about 36%
Target sequence (P61081 whole entry, looked up): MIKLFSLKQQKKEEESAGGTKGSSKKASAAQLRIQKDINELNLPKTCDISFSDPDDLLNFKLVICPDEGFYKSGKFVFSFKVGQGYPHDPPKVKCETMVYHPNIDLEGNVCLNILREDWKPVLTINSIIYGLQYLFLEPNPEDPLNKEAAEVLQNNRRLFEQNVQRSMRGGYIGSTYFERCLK
Target sequence (Q13564 whole entry, looked up): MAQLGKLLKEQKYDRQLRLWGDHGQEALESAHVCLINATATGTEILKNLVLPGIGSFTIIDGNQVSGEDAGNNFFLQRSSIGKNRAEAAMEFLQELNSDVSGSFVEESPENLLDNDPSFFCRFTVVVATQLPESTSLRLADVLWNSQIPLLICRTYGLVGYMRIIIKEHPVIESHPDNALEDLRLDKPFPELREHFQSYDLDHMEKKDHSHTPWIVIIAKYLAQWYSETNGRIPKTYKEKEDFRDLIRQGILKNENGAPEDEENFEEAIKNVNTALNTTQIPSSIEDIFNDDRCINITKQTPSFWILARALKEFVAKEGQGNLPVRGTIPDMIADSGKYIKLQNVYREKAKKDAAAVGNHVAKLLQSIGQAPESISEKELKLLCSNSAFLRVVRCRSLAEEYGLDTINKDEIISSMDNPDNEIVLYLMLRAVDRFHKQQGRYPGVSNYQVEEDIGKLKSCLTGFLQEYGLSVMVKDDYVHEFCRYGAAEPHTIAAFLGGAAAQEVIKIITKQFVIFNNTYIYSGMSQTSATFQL
MBD2 DNA inh – inhibitors of MBD2 binding to methylated DNA, primary screen, biochemical, TR-FRET, DNA-binding domain, human; AID 686964, 2013; inhibition, % at 4.4 µM; MBD2 binding to methylated oligonucleotide; Methyl-CpG-binding domain protein 2 (Homo sapiens), Q9UBB5; 370,000 compounds, 0.31% hits; in the data active = inhibition above about 13%
Rin1-Abl PPI inh – inhibitors of Rin1-Abl protein binding, primary screen, biochemical, TR-FRET; inhibition, % at 7.35 µM; 360,000 compounds, 0.4% hits; Tyrosine-protein kinase ABL1 (Homo sapiens) + Ras and Rab interactor 1 (Homo sapiens), …; in the data active = inhibition above about 5%, passing the limit was not always enough
UHRF1 MBD2 ctr – UHRF1 methylated DNA binding inhibitors, primary screen, counter-screen for MBD2 inhibitor project, biochemical, TR-FRET, human UHRF1, single concentration | AID 687016, 2013 | 370,000 compounds, 0.75% hits | UHRF1 binding to methylated oligo | inhibition, % at 4.4 µM | E3 ubiquitin-protein ligase UHRF1 (Homo sapiens), Q96T88;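 note: UHRF1 SRA domain binding a hemimethylated CpG hairpin DNA probe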
KLK7 zymogen act – proKLK7 zymogen activators, primary screen, biochemical, fluorescence intensity | AID 652039, 2013 | activation, % at 7 µM | 370,000 compounds, 0.9% hits | purified proKLK7, EDANS-DABCYL substrate fluorescence; 100% is mature enzyme control, 0% vehicle | Kallikrein-7 (Homo sapiens), P49862;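 active = activation above the mean of all tested compounds plus 3 SD, computed per campaign excluding outliers beyond control limits, cut at about 13% in these data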
UHRF1 ctr MBD2 – UHRF1 methylated DNA binding inhibitors, counter-screen for MBD2 inhibitor project, biochemical, TR-FRET, human UHRF1; shares compounds with MBD2 DNA inh; inhibition, % at 4.4 µM; AID 720530, 2013; UHRF1 binding to methylated oligonucleotide; 1,000 compounds, 25% hits;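 note: UHRF1 SRA domain binding a labeled hemimethylated CpG hairpin DNA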
MBD2 confirm – inhibitors of MBD2 binding to methylated DNA, confirmation, biochemical, TR-FRET, DNA-binding domain, human; shares compounds with MBD2 DNA inh; TR-FRET MBD2-DBD binding to methylated oligonucleotide; inhibition, % at 4.4 µM; 1,000 compounds, 26% hits; in the data active = inhibition above about 14%
A number is an active result; 0 = inactive; - = no result given. In the library only some 3.1% were active in any assay of this set; here they are far more common. Cut-off read from the data, not from the text of the source, unless noted: active = inhibition above about 21%; inactive = the rest.

SMILES	LEDGF integ inh	Neddylation inh	MBD2 DNA inh	Rin1-Abl PPI inh	UHRF1 MBD2 ctr	KLK7 zymogen act	UHRF1 ctr MBD2	MBD2 confirm
C=CCN1[C@H](C)COc2cccc(N3CCSCC3)c2S1(=O)=O	0	-	0	-	0	0	-	-
CCOC(=O)COc1cnc2ccccc2n1	0	0	0	0	22	0	-	-
N#Cc1c(NC(=S)NC(=O)Cc2cccs2)sc2c1CCCCC2	0	0	0	0	0	0	-	-
Cc1cccc(N2CCN(C(=O)c3c(Cl)cnn3C)CC2)c1C	0	0	0	0	0	0	-	-
O=C(O)c1cc(N2C(=O)CCC2=O)ccc1Cl	0	0	15.1	0	0	0	0	0
CC[n+]1c(/C=C/C=C/N(C(C)=O)c2ccccc2)sc2ccccc21	17	0	0	0	0	0	-	-
COc1ccccc1C1CC(c2ccccc2)Nc2ncnn21 (configuration not stated)	-	0	-	0	-	-	-	-
CCCNC(=O)c1ccc2c(=O)n3c(-c4ccc(C)cc4)csc3nc2c1	0	0	14.5	0	0	0	0	0
COc1cccc2nc3c(C(=O)NCCN(C)C)cccc3cc12	0	0	19	0	0	0	0	30
Cc1cc(C(=O)N2CCN(c3ncccn3)CC2)cs1	0	0	17	0	0	0	0	0
Cc1ccc(C(=O)NCCCc2ccccc2)c(C)c1	0	0	0	0	0	0	-	-
Cc1ccc(C(=O)NC2CCS(=O)(=O)C2)cc1S(=O)(=O)N1CCCC1 (configuration not stated)	0	0	17.0	0	0	0	0	0
O=C(c1ccc(S(=O)(=O)N2CCC(c3nc4ccccc4[nH]3)CC2)cc1)N1CCOCC1	0	0	14.0	0	21.7	0	0	0
CN(C)CCNC(=O)c1cccc2[nH]c(-c3ccncc3)nc12	0	-	13	0	0	0	0	20
COc1cccc(NC(=O)CCC2CCN(C(=O)c3cccc(NC(C)=O)c3)CC2)c1	0	0	35.8	0	0	0	0	0
Cc1ccc(-n2nc(C)cc2NC(=O)c2ccc(C)s2)cc1	0	0	34	0	0	0	0	0
COc1ccc(C(C)=O)cc1COC(=O)c1ccc2c(c1)OCO2	0	0	14	0	0	0	0	0
C=CCOc1ccc(/C=C2\SC(=S)N(NS(=O)(=O)c3ccc(C)cc3)C2=O)cc1	0	0	13.5	0	23.4	0	0	0
CCc1nc2c(c(=O)c3ccccc3n2C)c(=O)n1C1CCCCCC1	0	0	0	0	59.4	0	-	-
COc1ccccc1OCC(=O)Nc1nc(C)c(C)s1	0	0	0	0	0	0	-	-
COc1ccc(C(=O)OCC(=O)c2ccc[nH]2)cc1	0	0	67.3	0	0	0	0	0
CC(CCc1ccccc1)NC(=O)CN1CCN(Cc2ccc(Cl)cc2)C1=O (configuration not stated)	0	0	17.0	0	0	0	0	0
Nc1ccc2nc(-c3cccnc3)[nH]c2c1	0	0	0	0	0	0	-	-
CCCC[n+]1ccn(-c2nc3ccccc3nc2[N-]S(=O)(=O)c2ccc(Br)cc2)c1	0	0	0	0	0	0	-	-
O=C(N=Nc1c(O)[nH]c2ccc(F)cc12)C1COc2ccccc2O1 (configuration not stated)	0	0	0	0	0	0	-	-
SMILES	LEDGF integ inh	Neddylation inh	MBD2 DNA inh	Rin1-Abl PPI inh	UHRF1 MBD2 ctr	KLK7 zymogen act	UHRF1 ctr MBD2	MBD2 confirm
CN(C)c1ccc(NC(=O)c2ccc3nsnc3c2)cc1	0	0	0	0	0	0	-	-
O=C(O)Cc1ccc(-n2cccc2)cc1	0	0	14	0	30	0	57	28
COc1ccccc1/C=C/C(=O)Oc1cccc2cccnc12	0	0	0	0	0	0	-	-
CCOc1cc(N2CCOCC2)c(OCC)cc1NC1=NCCCCC1	0	0	0	0	0	0	-	-
C#CCN1C[C@@]2(O)CC[C@@H](O)[C@@H](OC)[C@@H]2[C@@]1(C)[C@H](O)CC=C(C)C	0	-	0	-	0	0	-	-
CCOC(=O)C1CCN(CC(=O)Nc2c(C(=O)OC)[nH]c3cccc(Cl)c23)CC1	0	0	14	0	0	0	0	0
Cc1ccccc1N=Nc1ccc(O)c2ncccc12	0	0	0	0	0	0	-	-
O=C(Nc1ccc2nsnc2c1)c1cccs1	0	0	0	0	0	0	-	-
COc1cc2c(cc1OC)CC(C(=O)NCc1ccccc1)NC2 (configuration not stated)	0	0	16.9	0	0	0	0	0
CCn1ncc([N+](=O)[O-])c1C(=O)Nc1ccc(C)c(C)c1	0	0	0	0	0	0	-	-
CCCCn1c(SCC(=O)Nc2sc3c(c2C(N)=O)CCC3)nnc1-c1ccccc1	0	0	13	0	0	0	0	0
COc1ccc2c(c1)CN1C(=O)N(CC(C)C)S(=O)(=O)CC21 (configuration not stated)	0	-	0	-	0	0	-	-
CN(C(=O)c1ccncc1)c1nnc(-c2ccncc2)s1	-	0	-	0	-	-	-	-

Screening results deposited in PubChem BioAssay by several laboratories.
